Compounds without any hit were thinned out: in the full panel of roughly 83,000, 20% have a hit.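 Interpretation: 100, growth as untreated; towards 0, rising growth inhibition; 0, no net growth; 0 to -100, cell death. Compounds scoring below 10 were considered active.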 Values without a mark were called inactive. Active and inactive are the calls of the source.

The assay deals with HL-60(TB) leukemia. The experiment in a line: NCI-60 one-dose screen, 48 h (100 = growth as untreated, 0 = no growth, -100 = all killed). To be noted: 10 µM unless noted.
Turning to `CCCCCCCCCCC1CO1` (stereo not given), the growth was 104%.

Consider `COc1ccc(-c2nn(-c3cccc(Cl)c3)cc2-c2cc(-c3ccccc3)nc(N)n2)cc1`, for which the growth is 56.3%. As for `COc1ccc(-c2nc(N/N=C/c3ccco3)nc(N3CCOCC3)c2C#N)cc1`, the figure is 94.8%; as for `O=C(N/N=C/c1c(Cl)cccc1Cl)c1ccc(C(F)(F)F)nc1Nc1cccc(C(F)(F)F)c1`, -44.5% (active). As for `CCOS(=O)(=O)c1ccc([N+](=O)[O-])cc1`, the figure is 95.9%; as for `CC(=O)OC[C@]12CC[C@@H](c3cn(Cc4ccc(Cn5cc([C@@H]6CC[C@]7(COC(C)=O)CC[C@]8(C)[C@H](CC[C@@H]9[C@@]%10(C)CC[C@H](OC(C)=O)C(C)(C)[C@@H]%10CC[C@]98C)[C@@H]67)nn5)cc4)nn3)[C@@H]1[C@H]1CC[C@@H]3[C@@]4(C)CC[C@H](OC(C)=O)C(C)(C)[C@@H]4CC[C@@]3(C)[C@]1(C)CC2`, 90.5%.

On to `COc1ccc(C2CC(c3cccc(Nc4ccncc4)c3)=NN2c2cc(Cl)cc(Cl)c2)cc1` (stereo not given), for which the growth was 4.35% (active).

For `O=C(N=Nc1c(O)[nH]c2ccc(Br)cc12)c1cc(-c2ccccc2)on1`, the growth was 84.9%. For `O=C(O)c1ccc(-c2ccc(/C=N/Nc3nc(Nc4ccccc4)nc(N4CCCCC4)n3)o2)cc1`, the growth is 66.4%. Turning to `CCn1cc(C(=O)NN=C2CCCCCC2)c(=O)c2ccc(C)nc21`, the growth is 80.2%.

As for `Cn1c2c(Cl)c(Cl)ccc2c2c(C#N)c[nH]c(=O)c21`, the growth is 107%. `COCCNc1ccc2c3c(cccc13)C(=O)N(CCN(C)C)C2=O`: the growth was -17% (active). As for `Cc1ccccc1Nc1cc(O)c2c(=O)cc(-c3ccccc3)oc2c1`, the figure is 8.58% (active). The same measure for `CN(C)C1=NCCN1`: 97.9%; for `CCc1c(Nc2ccc(C)cc2)[nH]c(N)nc1=S`: 99.8%.

On to `CCOC(=O)N[C@H]1CCc2cc(OC)c(OC)c(OC)c2-c2ccc(SC)c(=O)cc21`, for which the growth is -28.9% (active).

For `CCCCN1c2nc3ccccc3cc2Sc2cc3ccccc3nc21`, the growth was 101%. The same measure for `COc1ccc(-c2nn(-c3cccc(Cl)c3)cc2/C=C2\NC(=S)N(c3ccc(Cl)cc3)C2=O)cc1`: 24.9%. As for `COc1ccc(C(=O)/C=C/c2cccc([N+](=O)[O-])c2)c(OC)c1`, the figure is -10.4% (active). As for `NC1=NC(c2ccccc2OS(=O)(=O)c2ccc(Br)cc2)n2c(nc3ccccc32)N1` (stereo not given), the figure is 69.7%; as for `O=C1c2ccccc2-c2c1c1cccnc1c(=O)n2C[C@H](O)CO`, 48.8%.

Turning to `COC(=O)c1cc2c(n1Cc1ccccc1)-c1oncc1CCC2`, the growth is 28.9%. As for `CN1C(=O)N(C)C2(c3ccccc3)OC(=S)NC12c1ccccc1` (stereo not given), the figure is 95.6%. For the molecule `CCCNc1nc(C)[nH]c(=O)c1S`, the growth is 92.1%. The same measure for `Cc1ccc(Cl)cc1NC(=O)c1cc2ccccc2cc1O`: -49.5% (active); for `CC(O)CN(CC(C)O)N(CC(C)O)CC(C)O` (stereo not given): 102%; for `Cc1cc2c(c(C)c1Cl)C(=O)/C(=C/c1cccc([N+](=O)[O-])c1)O2`: 98.8%. The same measure for `COc1ccc2c(c1)N(CCO)C1=C(C(=O)OC1)C2c1cccc(F)c1` (stereo not given): -22.7% (active). Turning to `Cc1ccc(NCc2cn(-c3ccc(C(=O)O)cc3)nc2-c2ccc(C(=O)O)cc2)cc1`, the growth is 106%. For `CCCCCCCCCCCCOB(OCCCCCCCCCCCC)OCCCCCCCCCCCC`, the growth was 107%.

As to `CCOC(=O)C/C(=N\Nc1cc(=O)[nH]c2ccc(Cl)cc12)C(=O)OCC`, the growth was 90.6%. As for `Nc1nc(Nc2ccccc2)c2ncn(Cc3cc4c(cc3Br)OCO4)c2n1`, the figure is -11.7% (active). As for `CCCCCCCCCCCCCCCCOc1ccccc1NC(=O)CC(C)=O`, the growth was 98%. As for `NS(=O)(=O)c1cccc(NC(=O)C(=O)C2C(=O)Nc3ccccc32)c1` (stereo not given), the figure is 159%; as for `CCN1CCCC1CNC(=O)c1ncc(-c2ccc(C(F)(F)F)cc2)c(NC2CCCCCC2)n1` (stereo not given), 65.9%. For `Cc1nc2cc(-c3nn(C(C)C)c4ncnc(N)c34)ccc2o1`, the growth was 5.12% (active). In the case of `OCCN1CCN(c2cc(-c3cccc(OC(F)(F)F)c3)nc3ccc(N4CCCC4)cc23)CC1`, the growth was 62.8%. As for `CCCCCCCc1n(Cc2ccc3ccccc3c2)c2ccccc2[n+]1Cc1ccc2ccccc2c1`, the figure is -63.7% (active). The same measure for `N#Cc1c(-c2ccc(Cl)cc2)nc(NN=Cc2ccc[nH]2)nc1N1CCOCC1`: 2.28% (active); for `O=C(c1ccccc1)c1c(/C=C/c2ccccc2)nc2ccccc2c1/C=C/c1ccc(Br)cc1`: 112%.
